Drawing on PubChem BioAssay (Tox21), this text covers Potency and outcome for nine compounds.

Structures are written as SMILES. Records with an inconclusive call do not appear. Unmarked numbers belong to inactive results. Activity calls are given as the source filed them. Unless noted, calls follow the shape of the dose curve; as a rule, active = well fitted curve in the direction sought with a large enough effect in the repeat runs; inconclusive = weak or mixed curves; inactive = no such curve, though single readings can be large; an effect the other way counts as inactive or inconclusive.

Assay [1] in a line: qHTS assay to identify aromatase inhibitors - cell viability counter screen (AID 743084).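 Also: cells stimulated with testosterone during compound exposure; nearly all actives have a fitted effect of over 55% in size.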 On the technique in general: In qHTS, concentration-response curves come from the screen itself.
The target in assay [2] is Aryl hydrocarbon receptor (Homo sapiens) (UniProt P35869). Description: qHTS assay to identify small molecule that activate the aryl hydrocarbon receptor (AhR) signaling pathway (AID 743085). Also: nearly all actives have a fitted effect of over 15% in size. Also: potency is read from the fitted curve at half-maximal effect.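 As to activation: HG2L7.5c1 human HepG2 liver cells with stably integrated DRE-driven firefly reporter; series mostly up to about 70 µM.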 An outline of the steps: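 Reporter assay in engineered HepG2 line HG2L7.5c1, whose plasmid carries twenty dioxin responsive elements upstream of firefly luciferase. Treatment lasted 24 h at 37C; ONE-Glo luminescence gauged induction.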
Chain of Aryl hydrocarbon receptor (Homo sapiens) (P35869 whole entry, looked up): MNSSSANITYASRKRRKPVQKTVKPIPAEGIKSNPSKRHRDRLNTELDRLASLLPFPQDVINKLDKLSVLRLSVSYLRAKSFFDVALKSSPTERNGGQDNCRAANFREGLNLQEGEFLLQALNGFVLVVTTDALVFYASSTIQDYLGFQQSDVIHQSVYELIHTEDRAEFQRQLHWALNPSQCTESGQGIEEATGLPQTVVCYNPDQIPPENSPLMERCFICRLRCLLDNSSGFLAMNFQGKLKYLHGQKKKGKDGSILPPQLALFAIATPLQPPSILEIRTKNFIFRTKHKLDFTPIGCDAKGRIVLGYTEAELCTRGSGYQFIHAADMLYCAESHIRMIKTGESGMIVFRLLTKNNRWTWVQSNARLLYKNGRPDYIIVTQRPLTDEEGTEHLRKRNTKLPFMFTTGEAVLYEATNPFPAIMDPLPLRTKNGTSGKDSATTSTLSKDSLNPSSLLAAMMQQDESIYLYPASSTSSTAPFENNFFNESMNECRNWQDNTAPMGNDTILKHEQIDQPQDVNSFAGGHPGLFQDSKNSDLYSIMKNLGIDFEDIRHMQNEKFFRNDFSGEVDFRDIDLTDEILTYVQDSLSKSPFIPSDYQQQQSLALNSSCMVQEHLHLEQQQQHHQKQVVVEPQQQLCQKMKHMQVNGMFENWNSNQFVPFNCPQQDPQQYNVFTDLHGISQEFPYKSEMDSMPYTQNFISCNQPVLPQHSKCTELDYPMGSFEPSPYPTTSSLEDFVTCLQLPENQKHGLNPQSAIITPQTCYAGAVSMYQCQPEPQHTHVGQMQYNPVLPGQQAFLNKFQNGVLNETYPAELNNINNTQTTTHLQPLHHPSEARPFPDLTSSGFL

The nature of assay [3]: qHTS assay to identify small molecule that activate the aryl hydrocarbon receptor (AhR) signaling pathway - cell viability counter screen (AID 743086).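 Also: HepG2 liver cells carrying the AhR DRE luciferase reporter; series mostly up to about 70 µM; nearly all actives have a fitted effect of over 45% in size.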 An outline of the steps: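 HepG2-AhR-luc (HG2L7.5c1) cells, 4000/well, were preincubated 5 h at 37C, exposed to compound in qHTS format for 24 hr at 37C, then given CellTiter-Fluor for 30 min; viability was read as fluorescence in the reporter wells.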

The target in assay [4] is Peroxisome proliferator-activated receptor gamma (Homo sapiens) (UniProt P37231). The experiment in a line: qHTS assay to identify small molecule agonists of the peroxisome proliferator-activated receptor gamma (PPARg) signaling pathway (AID 743094; active = well fitted activation curve with a large enough effect in the signal ratio in the repeat runs, not every such curve was filed as active; the % refers to the signal ratio). An outline of the steps: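 Following 5 h plating at 37C, PPARg-bla HEK293H cells receive compound or DMSO for 17 h; fluorescence intensity is recorded after LiveBLAzer B/G loading for 1 h at room temperature.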
Chain of Peroxisome proliferator-activated receptor gamma (Homo sapiens) (P37231 whole entry, looked up): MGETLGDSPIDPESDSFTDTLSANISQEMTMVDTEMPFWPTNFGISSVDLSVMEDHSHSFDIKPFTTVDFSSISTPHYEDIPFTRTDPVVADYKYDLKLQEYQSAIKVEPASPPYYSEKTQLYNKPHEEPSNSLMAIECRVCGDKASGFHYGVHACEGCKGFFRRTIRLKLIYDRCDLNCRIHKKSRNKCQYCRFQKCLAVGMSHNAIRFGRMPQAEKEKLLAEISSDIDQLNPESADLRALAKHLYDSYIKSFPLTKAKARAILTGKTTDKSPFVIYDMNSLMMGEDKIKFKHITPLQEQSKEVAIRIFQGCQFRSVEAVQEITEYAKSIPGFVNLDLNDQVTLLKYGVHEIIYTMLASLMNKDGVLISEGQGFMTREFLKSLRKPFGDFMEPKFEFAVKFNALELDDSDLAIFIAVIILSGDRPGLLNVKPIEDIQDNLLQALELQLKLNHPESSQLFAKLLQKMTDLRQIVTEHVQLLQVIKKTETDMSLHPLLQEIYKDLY

Assay [5] can be described thus: qHTS assay to identify small molecule antagonists of the peroxisome proliferator-activated receptor gamma (PPARg) signaling pathway - cell viability counter screen (AID 743194). Also: nearly all actives have a fitted effect of over 55% in size. As to conditions: Potency: co-treated with 50 nM rosiglitazone. An outline of the steps: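 PPARg-UAS-bla HEK293H cells were plated, rested 5 h at 37 C, then treated with compounds plus rosiglitazone (50 nM final) for 17 h at 37 C; viability was then read by CellTiter-Glo luminescence after 30 min at room temperature.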

Assay [6] in a line: qHTS assay for small molecule agonists of the antioxidant response element (ARE) signaling pathway (AID 743202; active = well fitted activation curve with a large enough effect in the signal ratio in the repeat runs, not every such curve was filed as active; the % refers to the signal ratio). An outline of the steps: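 Read-out: LiveBLAzer B/G FRET substrate fluorescence after 2 h at room temperature, following 16 h compound treatment at 37 C of HepG2 cells carrying an ARE-driven beta-lactamase reporter.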
A short description of assay [7]: qHTS assay for small molecule agonists of the antioxidant response element (ARE) signaling pathway - cell viability counter screen (AID 743203; calls by dose curve; also: nearly all actives have a fitted effect of over 55% in size). An outline of the steps:
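Compounds in DMSO were pinned onto ARE-bla HepG2 cells plated 5 hrs earlier at 2,000 cells/well. Sixteen hours later at 37C/5% CO2, CellTiter-Glo was added and luminescence measured after 30 min at room temperature.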

Assay [8] can be described thus: qHTS assay for small molecule activators of the heat shock response signaling pathway - cell viability counter screen (AID 743209). Also: nearly all actives have a fitted effect of over 50% in size. An outline of the steps: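 Counter screen for cytotoxicity in HeLa HSE-bla reporter cells. Treatment was 5 h at 37 C; viability was detected by luminescent ATP assay (CellTiter-Glo) in the same wells as the beta-lactamase read.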
Assay [9] is described as follows: qHTS assay for small molecule activators of the heat shock response signaling pathway (AID 743210; active = well fitted activation curve with a large enough effect in the signal ratio in the repeat runs, with a control signal flat, not every such curve was filed as active; the % refers to the signal ratio; also: series mostly up to about 63 µM). The essentials: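 HSE-bla HeLa cells (beta-lactamase reporter under heat shock response elements) were exposed to compounds for 5 h at 37 C, then loaded with LiveBLAzer B/G FRET substrate for 2.5 h at room temperature before fluorescence reading.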
Assay [10] in a line: qHTS assay to identify small molecule agonists of the peroxisome proliferator-activated receptor delta (PPARd) signaling pathway - cell viability counter screen (AID 743211). Also: nearly all actives have a fitted effect of over 55% in size. The essentials: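 Multiplexed format: after the 2 h room-temperature LiveBLAzer B/G FRET step, CellTiter-Glo was added to the same wells. Luminescence after 30 min gave cell viability; compound exposure was 17 h at 37C.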

For assay [11], the target named is Peroxisome proliferator-activated receptor delta (Homo sapiens) (UniProt Q03181). The experiment in a line: qHTS assay to identify small molecule agonists of the peroxisome proliferator-activated receptor delta (PPARd) signaling pathway (AID 743212; calls by dose curve). An outline of the steps: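 GeneBLAzer PPARd UAS-bla HEK293H cells (beta-lactamase reporter under UAS control), plated and rested 5 h at 37 C, then exposed to compounds in DMSO at 37 C; LiveBLAzer B/G FRET substrate added, 2 h room temperature, fluorescence read.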
Chain of Peroxisome proliferator-activated receptor delta (Homo sapiens) (Q03181 whole entry, looked up): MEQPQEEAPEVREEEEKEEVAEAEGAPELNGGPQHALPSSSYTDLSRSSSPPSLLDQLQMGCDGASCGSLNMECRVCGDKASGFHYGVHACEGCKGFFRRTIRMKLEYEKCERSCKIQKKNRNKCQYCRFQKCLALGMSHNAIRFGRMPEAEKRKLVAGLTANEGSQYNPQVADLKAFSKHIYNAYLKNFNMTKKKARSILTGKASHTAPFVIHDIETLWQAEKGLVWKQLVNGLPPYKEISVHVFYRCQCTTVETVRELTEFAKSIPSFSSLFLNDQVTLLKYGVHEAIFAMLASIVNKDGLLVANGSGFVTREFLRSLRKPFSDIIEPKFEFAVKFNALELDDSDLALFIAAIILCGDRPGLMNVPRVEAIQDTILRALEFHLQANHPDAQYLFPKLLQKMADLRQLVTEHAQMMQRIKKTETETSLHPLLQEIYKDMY

Assay [12] in a line: qHTS assay to identify small molecule antagonists of the farnesoid-X-receptor (FXR) signaling pathway - cell viability counter screen (AID 743221; active = well fitted cell-killing curve with a large enough effect in the repeat runs, not every such curve was filed as active; also: nearly all actives have a fitted effect of over 50% in size). An outline of the steps: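 CellTiter-Glo, 30 min RT, luminescence; same wells as the LiveBLAzer FRET read. Cells: FXR-UAS-bla HEK 293T. Treatment: compound with chenodeoxycholic acid 50 uM final, 16 h at 37 C.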
In assay [13] the target is Peroxisome proliferator-activated receptor gamma (Homo sapiens) (UniProt P37231). The experiment in a line: qHTS assay to identify small molecule antagonists of the peroxisome proliferator-activated receptor gamma (PPARg) signaling pathway (AID 743191; calls by dose curve; also: nearly all actives have a fitted effect of over 30% in size; also: potency is read from the fitted curve at half-maximal effect). An outline of the steps: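 GeneBLAzer PPARg UAS-bla HEK293H cells carrying a UAS-driven beta-lactamase reporter were plated at 3000 cells/well, preincubated 5 h at 37C, then given compound for 17 h at 37C; LiveBLAzer B/G FRET substrate was read after 1 h at room temperature.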

The nature of assay [14]: qHTS assay to identify small molecule antagonists of the peroxisome proliferator-activated receptor delta (PPARd) signaling pathway - cell viability counter screen (AID 743213). Also: nearly all actives have a fitted effect of over 50% in size. The essentials: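 PPARd-bla HEK293H cells (3000/well) got compound plus 300 nM L165041 agonist for 17 h at 37 C. Viability in the same wells came from CellTiter-Glo luminescence after 30 min at room temperature.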

Assay [15] can be described thus: qHTS assay to identify small molecule agonists of the farnesoid-X-receptor (FXR) signaling pathway - cell viability counter screen (AID 743218). Also: nearly all actives have a fitted effect of over 45% in size. An outline of the steps: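 After 16 h at 37 C with test compounds, FXR-bla HEK 293T cells were given LiveBLAzer B/G substrate for 2 h at RT and then CellTiter-Glo; luminescence was taken after 30 min.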
Assay [16] addresses Vitamin D3 receptor (Homo sapiens) (UniProt P11473). Description: qHTS assay to identify small molecule agonists of the vitamin D receptor (VDR) signaling pathway (AID 743222; calls by dose curve). An outline of the steps:
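VDR-bla cells were seeded, left 4 h, treated with compounds in DMSO for 16 h, incubated 2 h at RT with B/G FRET substrate, and read for fluorescence.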

Assay [17] addresses Peroxisome proliferator-activated receptor delta (Homo sapiens) (UniProt Q03181). The experiment in a line: qHTS assay to identify small molecule antagonists of the peroxisome proliferator-activated receptor delta (PPARd) signaling pathway (AID 743215; active = well fitted inhibition curve with a large enough effect in the signal ratio in the repeat runs, not every such curve was filed as active; the % refers to the signal ratio;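 also: cells stimulated with agonist L165041 at 300 nM final during compound exposure; series mostly up to about 62 µM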). An outline of the steps: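 With L165041 present at 300 nM final, compounds were incubated 17 h at 37 C on PPARd UAS-bla HEK293H cells. A FRET-based beta-lactamase substrate was then applied for 2 h at room temperature and fluorescence intensity recorded.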

Assay [18] deals with Vitamin D3 receptor (Homo sapiens) (UniProt P11473). Description: qHTS assay to identify small molecule antagonists of the vitamin D receptor (VDR) signaling pathway (AID 743223; active = well fitted inhibition curve with a large enough effect in the signal ratio in the repeat runs, not every such curve was filed as active; the % refers to the signal ratio). The essentials: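 After VDR-bla cells are plated and left 4 h at 37C, DMSO-dissolved compounds and 3 nM (final) calcitriol agonist are added. Incubation continues 16 h at 37C; FRET beta-lactamase substrate then develops 2 h at room temperature.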
Chain of Vitamin D3 receptor (Homo sapiens) (P11473 whole entry, looked up): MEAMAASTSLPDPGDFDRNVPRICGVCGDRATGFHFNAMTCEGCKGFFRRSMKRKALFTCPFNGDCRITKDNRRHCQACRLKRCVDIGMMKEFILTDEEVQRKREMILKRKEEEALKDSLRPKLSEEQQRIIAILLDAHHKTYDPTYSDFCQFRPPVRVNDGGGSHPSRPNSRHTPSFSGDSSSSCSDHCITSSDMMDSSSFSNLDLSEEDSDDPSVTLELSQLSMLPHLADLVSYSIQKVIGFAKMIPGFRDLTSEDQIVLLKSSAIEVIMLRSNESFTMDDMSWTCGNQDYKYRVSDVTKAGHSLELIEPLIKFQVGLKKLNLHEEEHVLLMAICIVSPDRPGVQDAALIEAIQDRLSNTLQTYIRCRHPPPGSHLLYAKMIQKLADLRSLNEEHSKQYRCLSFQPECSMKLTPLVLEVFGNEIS

Assay [19] concerns the target Bile acid receptor (Homo sapiens) (UniProt Q96RI1). Description: qHTS assay to identify small molecule antagonists of the farnesoid-X-receptor (FXR) signaling pathway (AID 743217; active = well fitted inhibition curve with a large enough effect in the signal ratio in the repeat runs, not every such curve was filed as active; the % refers to the signal ratio). An outline of the steps: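 In this cell-based antagonist screen, inhibition of CDCA-driven (50 uM final) UAS-beta-lactamase expression in HEK 293T cells was measured by FRET fluorescence following 16 h compound exposure at 37 °C.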

Assay [20] shares this target. The experiment in a line: qHTS assay to identify small molecule agonists of the farnesoid-X-receptor (FXR) signaling pathway (AID 743220; active = well fitted activation curve with a large enough effect in the signal ratio in the repeat runs, not every such curve was filed as active; the % refers to the signal ratio). An outline of the steps:
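Beta-lactamase reporter under UAS control in GeneBLAzer FXR HEK 293T cells (5000/well) measured with LiveBLAzer FRET substrate after 2 h at room temperature. Compound exposure lasted 16 h at 37C.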

Chain of Bile acid receptor (Homo sapiens) (Q96RI1 whole entry, looked up): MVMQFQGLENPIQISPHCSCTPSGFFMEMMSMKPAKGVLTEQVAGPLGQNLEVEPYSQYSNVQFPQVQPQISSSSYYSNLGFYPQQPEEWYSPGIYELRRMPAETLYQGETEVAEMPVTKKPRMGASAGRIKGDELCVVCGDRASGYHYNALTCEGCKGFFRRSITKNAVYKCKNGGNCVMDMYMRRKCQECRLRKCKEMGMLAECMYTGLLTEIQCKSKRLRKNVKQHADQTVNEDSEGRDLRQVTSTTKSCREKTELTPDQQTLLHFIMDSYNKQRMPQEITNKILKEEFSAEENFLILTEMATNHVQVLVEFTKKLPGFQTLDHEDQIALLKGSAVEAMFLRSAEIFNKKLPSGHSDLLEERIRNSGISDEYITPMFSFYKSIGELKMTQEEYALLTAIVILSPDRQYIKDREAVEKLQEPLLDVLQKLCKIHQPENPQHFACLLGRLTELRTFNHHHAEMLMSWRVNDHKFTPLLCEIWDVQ

`CCCCOC(=O)c1ccccc1C(=O)OCc1ccccc1`: the Potency result in [1], in assay [2], in [3], in assay [4], in assay [5] and in [6] was “inactive” in each case. In addition, the Potency result in assay [7], in [8], in assay [10] and in assay [12] was “inactive” in each case. Further, the compound was classed as inactive in assay [9] and in [11].

With `COc1cc(Cl)c(OC)cc1Cl`, the Potency entry in assay [1], in assay [2], in [3], in assay [4], in [13] and in assay [5] was “inactive” in each case. The Potency entry in [8], in assay [10], in assay [14], in assay [15] and in assay [12] was “inactive” each time. Besides, the outcome in [9] and in assay [16] was inactive.

For `CCOC(=O)COc1cc(-c2nn(C)c(OC(F)F)c2Cl)c(F)cc1Cl`, the Potency entry in assay [1], in assay [3], in assay [4], in assay [13], in assay [6] and in assay [7] was “inactive” throughout. Also, the Potency result in [14], in assay [17] and in assay [12] was “inactive” each time. The Potency in [2] was 19.3 µM (active). In addition, the outcome in assay [11], in assay [16] and in assay [18] was inactive.

Take `CCOC(=O)C(Cl)C(C)=O` (centres undefined): the Potency result in assay [1], in [2], in assay [3], in [4], in assay [5] and in [6] was “inactive” each time. In addition, the Potency entry in assay [7], in assay [8], in assay [10], in assay [14], in assay [15] and in assay [12] was “inactive” each time. The outcome in [9], in [16] and in [18] was inactive.

Consider `C=CCOC(C)=O`, for which the Potency result in assay [1], in assay [2], in [3], in assay [4], in [5] and in assay [6] was “inactive” each time. Besides, the Potency result in [7], in assay [8], in assay [10], in assay [14], in assay [19] and in assay [15] was “inactive” in each case. Further, the call in [9], in assay [20], in assay [16] and in [18] was inactive.

`O=NN1CCCCCC1`: the Potency entry in assay [1], in assay [2], in assay [3], in [4], in assay [5] and in [6] was “inactive” throughout. Besides, the Potency entry in assay [7], in assay [8], in assay [14], in [19], in assay [15] and in [12] was “inactive” each time. The outcome in [9], in assay [20], in assay [16] and in assay [18] was inactive.

As to `c1ccoc1`, the Potency result in [1], in [2], in assay [3], in assay [4], in assay [5] and in [6] was “inactive” throughout. The Potency result in assay [7], in assay [8], in [10], in [14], in [19] and in assay [15] was “inactive” each time. Further, the Potency result in [12] was “inactive”. For the same compound, the compound was called inactive in assay [9], in assay [11], in assay [20], in assay [16] and in [18].

In the case of `CCCCN=C=O`, the Potency entry in [1], in [2], in assay [3], in assay [4], in assay [13] and in [7] was “inactive” in each case. Besides, the Potency entry in assay [14], in [17], in assay [19] and in [15] was “inactive” each time. Further, the result in [9], in [11], in assay [20], in assay [16] and in assay [18] was inactive.

`CCOP(=O)(OCC)Oc1ccc([N+](=O)[O-])cc1`: the Potency entry in [1], in assay [2], in [3], in assay [4], in assay [7] and in assay [8] was “inactive” in each case. Moreover, the Potency result in assay [10], in assay [17], in assay [15] and in assay [12] was “inactive” each time. Moreover, the Potency in assay [13] was 22.1 µM (active). The call in [9], in [11], in assay [20], in assay [16] and in assay [18] was inactive.
